{
  "source": "PubChem BioAssay (NCATS)",
  "note": "Inconclusive results are not listed. Entries that show only a call come without a potency. Calls of active or inactive are those of the source. Calls come from the whole dose curve; as a rule, active = well fitted cell-killing curve with a large enough effect; inconclusive = small, poorly fitted or top-dose-only effect; inactive = flat fitted curve, though single readings scatter. Potency is the fitted concentration of half-maximal effect.",
  "data": [
    {"assay": "Quantitative highthroughput screen to assess conditional lethalithy of P12 Ichikawa cells grown in RPMI1640 with untreated serum (RPMI+s) (AID 1963881); note: nearly all actives have a fitted effect of over 35% in size", "conditions": "ATP luminescence, 48 h; Potency: viability; series mostly up to 45.8 µM", "outline": "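Each medium arm—HPLM with 10% dialyzed FBS, or RPMI1640 with 5 mM glucose and 10% untreated or dialyzed FBS—was screened against an 11-point, 3-fold compound titration for 48 h at 37 °C, with CellTiter-Glo luminescence as endpoint.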", "values": [
      {"molecule": "Cn1c(=O)n(-c2ccc(C(C)(C)C#N)cc2)c2c3cc(-c4cnc5ccccc5c4)ccc3ncc21", "Potency": "2090 nM (active)"},
      {"molecule": "CCN(CC)Cc1ccc2cc(COC(=O)Nc3ccc(C(=O)NO)cc3)ccc2c1", "Potency": "2350 nM (active)"},
      {"molecule": "CCCCCCCCCCCCc1ccc(S(=O)(=O)Nc2nncs2)cc1", "Potency": "inactive"},
      {"molecule": "Cn1cc(C[C@@H](N)C(=O)O)c2ccccc21", "Potency": "inactive"},
      {"molecule": "COCCNCCCn1c(C(=O)CF)c(-c2ccc(C)cc2)c2c(N)ncnc21", "Potency": "inactive"},
      {"molecule": "COc1ncc(-c2ccc3c(Nc4cc(Oc5cc(F)cc(F)c5)cc(C(=O)O)c4)c(S(=O)(=O)NC4CC4)cnc3c2)c(OC)n1", "Potency": "inactive"},
      {"molecule": "O=C(c1ccc(F)cc1)C1CCN(CCn2c(=O)[nH]c3ccccc3c2=O)CC1", "Potency": "inactive"},
      {"molecule": "NS(=O)(=O)c1ccc(Nc2nc(OCC3CCCCC3)c3[nH]cnc3n2)cc1", "Potency": "372 nM (active)"},
      {"molecule": "Cc1ccc(C(=O)Nc2cccc(C(F)(F)F)c2)cc1Nc1nc(-c2cccnc2)nc2c1cnn2C", "Potency": "inactive"},
      {"molecule": "NCCc1ccc(O)c(O)c1", "Potency": "inactive"},
      {"molecule": "COc1cc2ncnc(-n3nc(-c4ccccn4)nc3N)c2cc1OC", "Potency": "26400 nM (active)"},
      {"molecule": "CC(C)c1ccc2c(c1)c(SC(C)(C)C)c(CC(C)(C)C(=O)O)n2Cc1ccc(Cl)cc1", "Potency": "inactive"},
      {"molecule": "CCN(CCO)CCCOc1ccc2c(Nc3cc(CC(=O)Nc4cccc(F)c4)[nH]n3)ncnc2c1", "Potency": "148 nM (active)"},
      {"molecule": "CN[C@@H](C)[C@H]1[C@H](O)C[C@@]2(C)[C@@H]3CC[C@H]4C(C)(C)[C@@H](NC)CC[C@@]45C[C@@]35CC[C@]12C", "Potency": "inactive"},
      {"molecule": "CCC(c1ccc(O)cc1)C(CC)c1ccc(O)cc1", "note": "(stereo not drawn)", "Potency": "inactive"},
      {"molecule": "Cc1ccc(C(=O)c2cc(O)c(O)c([N+](=O)[O-])c2)cc1", "Potency": "inactive"},
      {"molecule": "CCOC(=O)[C@@H](N)CCC(=O)N[C@@H](CSCc1ccccc1)C(=O)N[C@@H](C(=O)OCC)c1ccccc1", "Potency": "inactive"},
      {"molecule": "CC(C)(C)c1cc(C(C)(C)C)c(NC(=O)c2c[nH]c3ccccc3c2=O)cc1O", "Potency": "inactive"},
      {"molecule": "NC(=O)NO", "Potency": "16600 nM (active)"},
      {"molecule": "Nc1ccccc1NC(=O)c1ccc(CNC(=O)OCc2cccnc2)cc1", "Potency": "2640 nM (active)"},
      {"molecule": "COc1cccc(OC)c1-c1cc(C(=O)NC2(C(=O)O)C3CC4CC(C3)CC2C4)nn1-c1ccnc2cc(Cl)ccc12", "note": "(stereo not drawn)", "Potency": "inactive"},
      {"molecule": "Cc1cn(CCN2CCN(c3ccccc3-c3cc(C#N)cc(C(=O)NCCCN4CCCC4)c3)CC2)c2ccccc12", "Potency": "8310 nM (active)"},
      {"molecule": "CCCCCN(CCC12CC3CC(CC(C3)C1)C2)C(=O)NCCCc1ccncc1", "Potency": "inactive"},
      {"molecule": "COC(=O)N[C@H](C(=O)N[C@@H](Cc1ccccc1)[C@@H](O)CN(Cc1ccc(-c2ccccn2)cc1)NC(=O)[C@@H](NC(=O)OC)C(C)(C)C)C(C)(C)C", "Potency": "inactive"},
      {"molecule": "Nc1c2c(nc3ccccc13)CCCC2", "Potency": "inactive"},
      {"molecule": "O=S(=O)(O)CCS", "Potency": "3720 nM (active)"},
      {"molecule": "CCN(c1ccccc1)c1cc(NC)[n+](C)c(C)n1", "Potency": "inactive"},
      {"molecule": "CCn1c(C(=O)N(C2CC2)C2CC2)cc2c3c(ncn3C)c(Nc3cc(C)n(C)n3)nc21", "Potency": "inactive"}
    ]}
  ]
}
